In PubChem BioAssay AID1986 (Sanford-Burnham Center for Chemical Genomics, 2009) one finds inhibition data, which are given here for 58 compounds.

The test in a line: inhibitors of HIV fusion peptide binding, primary screen, biochemical, uHTS, fluorescence dequenching (AID 1986). To be noted: cell-free peptide binding, 30 min, stronger effect = higher value.

Structures are written as SMILES. Values joined by “and” are separate entries in the source; they are usually repeats but may differ in a detail not shown here. Equal entries are not always repeated. The campaign covered roughly 290,000 compounds. About 890 (0.31%) were called active. Cut-off read from the data, not from the text of the source: active = inhibition mostly above about 52% (no sharp cut-off); inactive = mostly below about 76%. The sample as a whole holds a higher share of actives than the screen did. Some compounds were tested as several samples or in several runs, with calls that do not always agree.

Consider `O=C(O)C(Cc1ccccc1)N1C(=O)/C(=C/c2cccnc2)SC1=S` (centres undefined), for which the inhibition (at 20 µM) is 1.1% (inactive).

Turning to `Nn1cnnc1SCC(=O)Nc1ccc2c(c1)OCO2`, the inhibition (at 20 µM) was 0.5% (inactive).

With `CCOC(=O)N1CCc2c(sc3ncn(C)c(=O)c23)C1`, the inhibition (at 20 µM) was -2.6% (inactive).

With `Cc1ccc(C(=O)NC(C(=O)Nc2cccc(S(N)(=O)=O)c2)C(C)C)cc1` (centres undefined), under “at 20 µM”, the inhibition is -1.6% (inactive).

As to `O=C(O)CCCN1C(=O)/C(=C\c2ccccc2OCc2ccccc2)SC1=S`, the inhibition was 63.8% (inactive) (at 20 µM) and 37.2% (measured here: repeat confirmation average inhibition, at 18.6 µM).

Consider `N#C/C(=C\c1ccco1)c1nc2ccccc2s1`, for which the inhibition (at 20 µM) is 146% (inactive).

Regarding `CCOc1ccc(N2C(=O)C3Sc4[nH]c(=O)sc4C(/C=C/c4ccccc4)C3C2=O)cc1` (centres undefined), the inhibition (at 20 µM) was 53.6% (active).

For `COc1ccc(CCn2c(=N)c(S(=O)(=O)c3ccc(Cl)cc3)cc3c(=O)n4ccccc4nc32)cc1`, the inhibition (at 20 µM) is 195% (inactive).

`CCCCCCCCCC[n+]1cccc(C(=O)N(CC)CC)c1`: the inhibition (at 20 µM) is 3% (inactive).

As for `Cc1ccc(C)c(C(=O)CSc2nc3ccccc3c(=O)[nH]2)c1`, the inhibition (at 20 µM) is 1.9% (inactive).

Consider `O=[N+]([O-])c1ccc(N=Nc2c(O)[nH]c3ccc(F)cc23)cc1`, for which the inhibition (at 20 µM) was 6.3% (inactive).

For `N#C/C(=C\c1ccc(N2CCOCC2)o1)C(=O)NCCc1ccccc1`, the inhibition (at 20 µM) is 110% (active).

As for `C[C@H](NC(=O)c1nc[nH]c1C(=O)NC(c1ccccc1)c1ccccc1)C(=O)OCc1ccccc1`, the inhibition (at 20 µM) is 2.7% (inactive).

As for `C(=N\NC1=Nc2cccc3cccc1c23)/c1ccccc1`, the inhibition (at 20 µM) was 20.5% (inactive).

Consider `CCc1ccc(-n2cccc2/C=C2/C(=N)N3C(=NC2=O)SN=C3S(C)(=O)=O)cc1`, for which the inhibition (at 20 µM) was 74.8% (active).

Consider `Cc1cccc(C(=O)N/C(=C/c2ccco2)C(=O)N2CCCCCC2)c1`, for which the inhibition (at 20 µM) is 0% (inactive).

For the compound `COc1cccc(-c2c(C(=O)N/N=C/c3cccnc3)nnn2-c2nonc2N)c1`, where the note is “at 20 µM”, the inhibition is -0.9% (inactive).

Turning to `COc1ccc2cc(CN(CC3CCCO3)S(=O)(=O)c3ccccc3)c(=O)[nH]c2c1` (centres undefined), the inhibition (at 20 µM) is 1.4% (inactive).

Take `CCOC(=O)C1CCN(C(=O)COc2ccc(S(=O)(=O)NC(C)C)cc2Cl)CC1`: the inhibition (at 20 µM) was -0.9% (inactive).

Consider `O=C(Cn1c(=O)oc2cc(S(=O)(=O)N3CCCC3)ccc21)N1CCN(C2CCCCC2)CC1`, for which, for the setting “at 20 µM”, the inhibition is 0% (inactive).

As to `O=C(N/N=C/c1cccc([N+](=O)[O-])c1)c1cc(-c2ccc3c4c(cccc24)CC3)n[nH]1`, the inhibition (at 20 µM) is -6.3% (inactive).

Consider `CC(=O)Nc1ccc(S(=O)(=O)Nc2nc3ccccc3nc2Nc2ccc(S(N)(=O)=O)cc2)cc1`, for which, under “at 20 µM”, the inhibition is 37.9% (inactive).

As to `N#Cc1cccn1-c1nccs1`, where the note is “at 20 µM”, the inhibition was -0.8% (inactive).

On to `O=C(Nc1ccccc1)c1ccccc1NS(=O)(=O)c1ccc(Cl)s1`, for which the inhibition (at 20 µM) is 28.5% (inactive).

`CSc1nnc(-c2ccccc2N=Cc2c(C)[nH]n(-c3ccccc3)c2=O)c(=O)[nH]1`: under “at 20 µM”, the inhibition is 6% (inactive).

As to `O=C(c1ccccc1)N1N=C(c2ccccc2)CC1c1ccccc1` (centres undefined), the inhibition (at 20 µM) was 1.1% (inactive).

For `O=c1c(-c2ccccc2)coc2c(CN3CCCCC3)c(O)ccc12`, the inhibition (at 20 µM) was 0.2% (inactive).

On to `CC(C)CNC(=O)c1cccc(NC(=O)c2ccco2)c1`, for which the inhibition (at 20 µM) was -0.6% (inactive).

For the compound `CCc1ccc(/C=C/c2c[nH]c3ccccc23)[n+](CC)c1`, for the setting “at 20 µM”, the inhibition is 2.5% (inactive).

On to `O=C(CN(c1ccc(F)cc1)S(=O)(=O)c1ccc2c(c1)OCCO2)NCC1CCCO1` (centres undefined), for which the inhibition (at 20 µM) was 1.4% (inactive).

With `CSCC[C@H](NC(=O)N1CCn2c1nc1ccccc12)C(=O)N1CCCCC1`, the inhibition (at 20 µM) was 1.5% (inactive).

For `CCOc1cc(/C=C2\C(=O)ON=C2c2ccccc2)ccc1OC`, the inhibition (at 20 µM) is 0.3% (inactive).

Regarding `Cc1ccc(/C=C(\C#N)C(=O)Nc2ccccn2)o1`, the inhibition (at 20 µM) was 0.3% (inactive).

In the case of `NC1=Nc2cccc3cccc1c23`, the inhibition (at 20 µM) was 5.1% (inactive).

Regarding `Cc1ccc(C)c(S(=O)(=O)N2CCN(C(=O)c3ccc(N4CCCC4)c([N+](=O)[O-])c3)CC2)c1`, the inhibition (at 20 µM) was 0.3% (inactive).

Take `CN1C(=O)S/C(=C/c2cccn2-c2cccc(C(=O)O)c2)C1=O`: the inhibition (at 20 µM) is 1.9% (inactive).

`COc1ccccc1C(C)NC(=O)CCOc1cccc(C)c1` (centres undefined): the inhibition (at 20 µM) is -1.1% (inactive).

Turning to `COc1ccc2c(CC(=O)Nc3ccc(N4CCOCC4)cc3)coc2c1`, the inhibition (at 20 µM) was -1.8% (inactive).

Consider `O=C(O)COc1ccccc1C(Nc1ccccn1)c1cc(Cl)c2cccnc2c1O` (centres undefined), for which the inhibition (at 20 µM) was 56.9% (active).

As for `Cc1nnsc1-c1nc2ccccc2[nH]1`, the inhibition (at 20 µM) was -1.6% (inactive).

As to `O=C1NC(=Nc2ccccc2Cl)S/C1=C\c1ccc(C(=O)O)cc1`, the inhibition (at 20 µM) was 26.9% (inactive).

Regarding `O=C(O)c1ccccc1NS(=O)(=O)c1cccc(-n2sc3ccccc3c2=O)c1`, the inhibition (at 20 µM) is 54.9% (active).

With `OCC[n+]1ccc(/C=C/c2c[nH]c3ccccc23)cc1`, the inhibition (at 20 µM) was 53% (active).

In the case of `Cc1c2cc(O)c(=O)cc-2oc2cc(O)c(O)cc12`, the inhibition (at 20 µM) was 150% (inactive) and 61.1% (active).

As for `Nc1c(C(=O)N/N=C/c2cccnc2)oc2nc(-c3ccccc3)cc(-c3ccco3)c12`, the inhibition (at 20 µM) was 32.7% (inactive).

Regarding `Cc1cccc(N=C2NC(=O)S/C2=C\c2ccco2)c1`, the inhibition (at 20 µM) is 71.9% (active).

Consider `O=C(Nc1nc(-c2ccco2)c(-c2ccco2)s1)C1CC(=O)N(c2ccc3c(c2)OCCO3)C1` (centres undefined), for which the inhibition (at 20 µM) is 59.5% (active).

Take `COc1cc(OC)cc(C(=O)N2CCN(C(=O)c3ccc(-c4ccccc4)cc3)CC2)c1`: the inhibition (at 20 µM) is -0.7% (inactive).

For `CCCCCCCNC(=O)C1(CC2CC(c3ccc(Cl)cc3)=NO2)CCN(C(=O)OC(C)(C)C)CC1` (centres undefined), the inhibition (at 20 µM) was 0.6% (inactive).

In the case of `CCOc1cc(/C=N/NC(=O)CN2CCCCC2)ccc1OCc1ccc(Cl)cc1`, the inhibition (at 20 µM) was -0.7% (inactive).

`CC1(C)CC(NCc2cccc([N+](=O)[O-])c2)CC(C)(C)N1`: the inhibition (at 20 µM) is -1.8% (inactive).

Turning to `O=C(O)c1ccc(-n2cccc2/C=N\NC(=O)c2cc3cc(Br)ccc3o2)cc1`, the inhibition (at 20 µM) is 50.1% (active).

For `O=C1NC(=O)/C(=C/c2ccccc2OCc2ccccc2)S1`, the inhibition (at 20 µM) is 31.6% (inactive).

As to `CC(C)c1onc(C(=O)NCCc2ccccc2)c1[N+](=O)[O-]`, for the setting “at 20 µM”, the inhibition is -0.8% (inactive).

As to `O=C(CCCCCCCCC(=O)N/N=C/c1ccco1)N/N=C/c1ccco1`, under “at 20 µM”, the inhibition is -2.2% (inactive).

Regarding `CC1=CC(=O)c2ccccc2C1=O`, for the setting “at 20 µM”, the inhibition was -2.1% (inactive).

For `CC(C)COc1ccc(S(=O)(=O)n2cc(F)c(=O)[nH]c2=O)cc1`, the inhibition (at 20 µM) is 2.9% (inactive).

Regarding `O=C1S/C(=C\c2ccccc2)C(=O)N1CC(O)Cn1c2ccccc2c2ccccc21` (centres undefined), the inhibition (at 20 µM) is 0.2% (inactive).

In general, inhibition refers to the relative decrease from the control value, in per cent.
